# In PubChem BioAssay (NCI):
# The panel holds about 83,000 compounds, 20% with a hit somewhere; the sample as a whole holds those more often.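 Cell lines were cultured in 96-well plates, exposed to a single compound concentration, and assessed for percent growth 48 hours later.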 Values without a mark were called inactive. Activity calls are given as the source filed them.
# Test system: SK-MEL-5 melanoma
# Assay: NCI-60 one-dose screen, 48 h (100 = growth as untreated, 0 = no growth, -100 = all killed)
# Settings: 10 µM unless noted
# Method: Growth inhibition of the SK-MEL-5 human tumor cell line is measured as a screen for anti-cancer activity. Cells are grown in 96 well plates and exposed to the test compound for 48 hours. Compounds are tested at a single concentration, which is 10^-5 M for most compounds. The reported endpoint is percent growth (GI% or GIPRCNT), where numbers from 0 - 100% represent growth inhibition, and numbers from -100% - 0 represent cell death. For example, a value of 40 represents 60% growth inhibition. A value of 0 means no net growth occurred over the course of the experiment. A value of -40 indicates 40% of cells at the beginning of the experiment died by the end of the experiment. A value of -100 means all cells are dead at the end of the experiment.
# NCI-60 Human Tumor Cell Lines Screen was performed using the standard one-dose NCI protocol, which is described in more detail at https://dtp.cancer.gov/discovery_development/nci-60/default.htm.
# Compounds with GIPRCNT values below 10 were considered active. Activity score was based on GIPRCNT using the following formula: […]
# Score is 0 for GIPRCNT values of 100 or above, 50 for GIPRCNT values of 0, and 100 for GIPRCNT values of -100.
row,SMILES,growth
1,CN1CCN(c2cc(F)c(NC3=C(Cl)C(=O)c4ncccc4C3=O)c(F)c2)CC1,-91.7% (active)
2,N#C/C(=C\c1ccc(Br)cc1)n1nnc2cccc(F)c21,1.82% (active)
3,O=C1CCC(NC(=S)Nc2ccccc2)N1 (stereo not given),106%
4,Clc1nc(Cl)c2ncn(CC3(Cn4cnc5c(Cl)nc(Cl)nc54)COC3)c2n1,-96.2% (active)
5,Cc1cc2cc3cc(C)c(N)cc3[n+](C)c2cc1N,18.4%
6,CN(C)Cc1c(-c2ccccc2)[nH]c2ccccc12,101%
7,Fc1ccc(-n2cc(COc3ncnc4sc5c(c34)CCCC5)nn2)cc1Cl,103%
8,Brc1ccc(C2CC(c3cccc(Nc4ccncc4)c3)=NN2c2ccccc2)cc1 (stereo not given),82.2%
9,Cc1cc(Nc2cccc(C(F)(F)F)c2)n2c(nc3ccccc32)c1C#N,4.24% (active)
10,COc1ccc(C(=O)c2cc3c(N)c(C(=O)Nc4cccc5ccccc45)sc3nc2C)cc1,-12.3% (active)
11,COc1ccc(C2CC(n3nnnc3-c3ccccc3)=NN2)cc1 (stereo not given),70.7%
12,N#Cc1ccc(-c2ccc3c(c2)NC(=O)/C3=C\c2ccc[nH]2)cc1,85.4%
13,COc1ccc(Cc2nc3cc(OC)c(OC)cc3c(=O)[nH]2)cc1,90.8%
14,N#Cc1c(Nc2ccccc2)nn2cc(-c3nc4ccccc4s3)c(N)nc12,67.6%
15,COc1ccc(/C=C/C(=O)c2ccc(OC)c(OC)c2)cc1O,77.2%
16,COc1ccc(-c2c[nH]c(C(=O)O)c2-c2cc(OC)c3c(c2OC)OCO3)cc1,102%
17,COc1ccc(-c2nc(N/N=C/c3cccc(O)c3)nc(N3CCOCC3)c2C#N)cc1,80.1%
18,COc1cc(-c2nc3occn3c2-c2ccnc(NCCNS(=O)(=O)c3ccc(Cl)cc3)n2)ccc1F,66.1%
19,C=Cc1cc[n+](CCCCCCCCCCCC)cc1,104%
20,CCCCCCN(C)Cc1ccc(OCCOc2ccc(CN(C)CCCCCC)cc2)cc1,-99.7% (active)

row,SMILES,growth
1,COc1cc(CCNc2nc3cc(N)cc(N)c3nc2-c2ccccc2)cc(OC)c1,-91.7% (active)
2,CCCCCN1C=C/C(=C\C(=O)N(C)c2ccc(Br)cc2)c2ccccc21,97.9%
3,NC(=O)CN1CCN(c2ccccc2Cl)CC1,110%
4,CC[N+](CC)(CCCC(C)[N+]1(Cc2ccccc2)C(C)=CC=C1C)Cc1ccccc1 (stereo not given),68.7%
5,COc1ccc(NC(=O)c2sc3nc(C)c(C(=O)CCc4cccc(OC)c4)cc3c2N)cc1,61.9%
6,CC1(C)CN(c2cnc(C(=O)Nc3cc(F)cc4cccnc34)cn2)CCN1,89.3%
7,COc1cnccc1-c1nc2ccc3[nH]ncc3c2c2c1CCCC2,54.1%
8,COc1ccccc1N1CCN(C(=O)c2ccc3nc(NC(=O)c4ccc(NCCc5ccccc5)c([N+](=O)[O-])c4)sc3c2)CC1,84.4%
9,NC(=O)c1cccc(-n2ccc3cc(NC(=O)Nc4cc(C(F)(F)F)cc(C(F)(F)F)c4)ccc32)n1,69%
10,CN1CCCC1=Nc1ccccc1,104%
11,S=c1[nH]cccc1-c1nnc2n1Nc1nc3ccc(Cl)cc3cc1CS2,98%
12,CC(C)Cc1ccc(C(C)C(=O)NCc2c[nH]c3ccc(Cl)cc23)cc1 (stereo not given),85.4%
13,COc1cc(NCC(O)CN(CC(C)C)CC(C)C)c2nc(C)ccc2c1 (stereo not given),93.5%
14,Cc1ccc(Nc2cc(=S)nc(N)[nH]2)cc1C,102%
15,CC(C)(C)CC(C)(C)Nc1c(-c2ccc3c(c2)OCO3)nc2cnccn12,87.7%
16,Nc1c(C(=O)Nc2ccc(Cl)cc2)cc(-c2nc3ccccc3s2)c(=O)n1NS(=O)(=O)c1ccc(Cl)cc1,96.4%
17,Cc1[nH]n(C(=O)c2ccncc2)c(=O)c1N=Nc1ccc(F)c(Cl)c1,107%
18,COc1ccc(C(=O)c2cc3c(N)c(C(=O)Nc4ccc(Cl)cc4)sc3nc2C)cc1,85.2%
19,CCCCCCCCOC(=O)c1ccc(O)c(OC)c1,97.1%
20,CNC(=O)Nc1ccc(-c2nc(N3CCOCC3)nc3c2cnn3C2CCOCC2)cc1,-47.7% (active)
